Screening results from PubChem.
This is a sample that favours compounds with a hit; in the whole collection about 2.4% have one here.
TSG101-PTAP inh – blocks PTAP/TSG101 interaction to inhibit HIV-1 budding | Fluorescence polarization, FITC-PTAP peptide / Tsg101 binding | Q99816 | 340,000 tested, under 10 active | AID 493005 | Potency, µM (doses to about 115 µM), inactives show top-dose activity change, negative = inhibition, hits mostly inhibitors; active means well fitted inhibition curve with a large enough effect in the main read-out, with a control signal flat, not every such curve was filed as active; inconclusive means small, poorly fitted or top-dose-only effect, or effect the other way, or a change in a side signal; inactive means no such curve, though single readings can be large or run the other way; further: % of control where 0% means no effect
Target sequence (Q99816 whole entry, looked up): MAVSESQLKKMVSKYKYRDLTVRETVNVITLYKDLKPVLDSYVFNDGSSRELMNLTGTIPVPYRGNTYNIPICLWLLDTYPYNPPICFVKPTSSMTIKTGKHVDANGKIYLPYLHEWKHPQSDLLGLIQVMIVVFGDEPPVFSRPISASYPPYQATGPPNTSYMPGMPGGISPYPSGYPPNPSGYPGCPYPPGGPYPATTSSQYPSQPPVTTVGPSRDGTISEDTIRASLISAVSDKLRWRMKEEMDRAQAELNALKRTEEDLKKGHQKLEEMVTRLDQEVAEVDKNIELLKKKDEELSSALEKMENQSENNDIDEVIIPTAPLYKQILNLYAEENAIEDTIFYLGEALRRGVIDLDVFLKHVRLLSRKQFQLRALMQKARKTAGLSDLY
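FP read-out: FITC-PTAP peptide, 50 nM final, binding Tsg101 binding domain, 10 uM final; 20 min, r.t.; 10 mM HEPES pH 7.5, 0.15 M NaCl, 0.01% Tween 20, 3 mM EDTA, 0.1 mM TCEP.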
ALOX12 inh – inhibitors of human 12S-lipoxygenase ALOX12; P18054; purified 12hLO, xylenol orange hydroperoxide absorbance; Potency, µM (series often up to 108 µM), inactives show top-dose activity change, negative = inhibition, hits mostly inhibitors; 1.1% of 580,000 active; AID 1671190; further: on the % scale 0 is the no-effect control and ±100 the full control effect
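Purified human 12hLO at 150 nM in 25 mM Hepes, 0.01% Triton X-100, pH 7.0, preincubated 15 min at room temperature with compound. Reaction started with 40 uM arachidonic acid, 30 min at room temperature. Hydroperoxide measured by Fe-xylenol orange, 573/405 nm absorbance ratio.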
Rango dissoc inh – prevents RanGTP from dissociating the Rango-importin beta complex; O95149+P62826; Biochemical FRET Rango-importin beta, RanGTP-induced dissociation; Potency, µM (titrated, usually from 46.1 µM), for the others: at the top dose activity change, negative = inhibition; 0.071% of 340,000 active; calls by dose curve; further: % of control where 0% means no effect; nearly all actives have a fitted effect of over 45% in size
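Rango FRET biosensor (snurportin-1 IBB flanked by N-terminal EYFP and C-terminal CFP10) at 0.1 uM, with 0.25 uM importin beta in PBS, 1mM DTT, 0.02% Tween-20, 0.1% BSA. 0.6 uM Ran, 2mM GTP and 0.2 uM RCC1 were then added for 45 min at room temperature. Inhibition read as loss of FRET rise.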
TDP1 block – inhibitors of human tyrosyl-DNA phosphodiesterase TDP1; Q9NUW8; recombinant TDP1, AlphaScreen DNA substrate cleavage; Potency, µM (highest dose often 130 µM), for the others: at the top dose activity change, negative = inhibition, usual class: inhibitors; 0.28% of 350,000 active; AID 485290; further: on the % scale 0 is the no-effect control and ±100 the full control effect; nearly all actives have a fitted effect of over 40% in size
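AlphaScreen read-out: signal falls as enzyme removes the 3' tyrosine-FITC from a 5'-biotinylated DNA oligo (15 nM, 5 min, RT). Enzyme was E. coli-made recombinant Tdp1 at 1 nM, exposed to compound for 15 min beforehand; beads 10 ug/ml, 10 min.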
ClpP mod – qHTS Assay for Activators of ClpP; purified B. subtilis ClpP, FRET peptide cleavage, 20 min; Potency, µM (doses to about 57.5 µM), without a hit: at the highest dose activity change, negative = active; AID 651965, 2013; 1.9% of 340,000 active; ATP-dependent Clp protease proteolytic subunit (Bacillus subtilis (strain 168)), P80244; active means well fitted falling curve with a large enough effect; inconclusive means small, poorly fitted or top-dose-only effect; inactive means no such curve, though single readings can be large or run the other way; further: the source files actives as falling curves though it sought activators and does not explain the sign; nearly all actives have a fitted effect of over 65% in size
Target sequence (P80244 whole entry, looked up): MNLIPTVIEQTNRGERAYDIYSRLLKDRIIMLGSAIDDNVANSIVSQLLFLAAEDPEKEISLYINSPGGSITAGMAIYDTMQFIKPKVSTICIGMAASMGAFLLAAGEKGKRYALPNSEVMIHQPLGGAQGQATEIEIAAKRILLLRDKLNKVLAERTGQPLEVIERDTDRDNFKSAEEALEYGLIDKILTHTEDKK
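Purified B. subtilis ClpP, 10 microg/mL final in Tris/HCl pH8 with KCl, BSA, glycerol and Tween-20, cleaved an Abz/nitrotyrosine-quenched decapeptide. Fluorescence (ex 320, em 430) was read at 0 and 20 min at room temperature. Delta was normalized to 5.8 microM ADEP and DMSO/no-enzyme controls.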
Rango-impB inh – inhibitors of Rango-importin beta complex formation; Q14974; Rango CFP/YFP FRET sensor + importin beta, 45 min; Potency, µM (top dose mostly 92.2 µM), for the others: at the top dose inhibition of complex formation; 0.031% of 340,000 active; AID 540263; calls by dose curve;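 further: 0% = DMSO wells and 100% = buffer wells lacking importin beta; nearly all actives have a fitted effect of over 15% in size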
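FRET biosensor Rango (snurportin 1 IBB between N-terminal EYFP and C-terminal Cerulean), 50 nM in PBS/1 mM DTT/0.02% Tween-20/0.1% BSA, preincubated 5 min RT with compound; 0.125 microM importin beta added, 45 min RT, CFP/YFP FRET ratio read.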
The depositor's hits bear a star; ? = inconclusive; · = not tested or not shown; ! = not confirmed by another sample; [ ] = remark or other dose. Unless noted, the call rests on the fitted dose curve; in most records, active means well fitted curve in the direction sought with a large enough effect; inconclusive means small, poorly fitted or top-dose-only effect, or another doubt; inactive means no such curve, though single readings can be large; an effect the other way counts as inactive or inconclusive. Potency means the concentration at half of the fitted maximal effect.

SMILES	TSG101-PTAP inh	ALOX12 inh	Rango dissoc inh	TDP1 block	ClpP mod	Rango-impB inh
Cc1ccc(C(=O)N2CCC3(CC2)NC(=O)N(c2ccccc2Cl)N3)c(C)c1	·	2.2µM*	·	·	·	·
COc1ccc(/C=C(/NC(=O)c2ccccc2)c2nc3ccccc3[nH]2)cc1OC	-1%	0%	11%	2%	-8%	?
O=C(C[C@@H]1O[C@H](CNS(=O)(=O)c2ccccc2)[C@@H](O)[C@H]1O)N1CCN(c2ccccc2)CC1	·	6%	·	·	·	·
Cc1nc(C)c(C(=O)N2CCC(N3C(=O)C4(CCCCC4)C3c3ccccc3)CC2)s1 (stereo not drawn)	·	-5%	·	·	·	·
Cc1cccc(S(=O)(=O)Nc2ccc3c(c2)OCCO3)c1	-2%	0%	0%	3%	-3%	-1%
O=c1c2ccccc2c(-c2nnc(SCC3CCCO3)o2)nn1Cc1ccccc1 (stereo not drawn)	·	-18%	·	·	·	·
C[C@@]12CCC=C[C@H]1[C@H](c1ccc(F)c(/C=C/c3ccccc3)c1)N(Cc1ccccc1)C2=O	-2%	-2%	?	0%	28µM*	-1%
O=C(NCc1ccccc1)N(Cc1cc2cc3c(cc2[nH]c1=O)OCO3)CC1CCCO1 (stereo not drawn)	-3%	-5%	-21%	2%	28µM*	0%
Cc1cc(C(F)(F)F)c(C#N)c(N2CCOCC2)n1	0%	-17%	0%	3%	-3%	4%
Cc1nc2ccc(C(=O)N3CCN(C(=O)CCC4CCCC4)CC3)cc2nc1C	·	-1%	·	·	·	·
O=C(/C=C/c1ccc([N+](=O)[O-])cc1)/C=C/c1ccco1	·	18µM*	·	5%	·	·
O=C(NCC1(c2ccccc2)CC1)c1cc(=O)c2ccccc2o1	·	22%	·	·	·	·
O=[N+]([O-])c1cc(Br)cc(C=Nc2ccc3c(c2)OCO3)c1O	1%	35µM*	?	9%	3%	-1%
CCOC(=O)C1(Cc2ccccc2C(F)(F)F)CCN(Cc2ccccn2)CC1	·	16µM*	·	·	·	·
S=C(NCCCCc1ccccc1)Nc1cccc(Cl)c1Cl	·	25µM*	·	·	·	·
O=C(c1cccc2ccccc12)N1CCN(Cc2c[nH]c3ccccc23)CC1	·	1µM*	·	·	·	·
CCc1nnc(NC(=O)CCC(=O)N2CCN(c3ccccn3)CC2)s1	-5%	-1%	2%	3%	18µM*	0%
CN(C)c1ccc(/C=C/c2ccc3ncccc3c2)cc1	·	·	·	·	4%	·
Cc1cc(C(=O)Nc2sc(C)c(-c3ccc(F)cc3)c2C(N)=O)no1	-4%	-22%	21%	6%	13µM*	-2%
Cc1ccc(NCc2n[nH]c(=S)n2-c2ccccc2)cc1	1%	28µM*	18%	1%	·	0%
CNC(=O)C1CN(C(=O)c2nn(-c3ccccc3)c(=O)c3ccccc23)c2ccccc2O1 (stereo not drawn)	·	-3%	·	·	·	·
Cc1oc2c(c1C(=O)N1CCOCC1)CN(C(=O)c1ccnn1C)CC2	·	-9%	·	·	·	·
CCc1nc2nccc(-c3ccc4c(c3)OCCCO4)n2n1	·	2%	·	·	·	·
O=C(NCc1ccco1)c1ccc2c(=O)n(Cc3ccco3)c(SCC(=O)N3CCCC3)nc2c1	5%	0%	30%	35µM*	-9%	-5%
COc1ccc(-c2cc(N3CCN(C(=O)c4cccc(F)c4)CC3)n[nH]2)cc1	·	83%	·	·	·	·
SMILES	TSG101-PTAP inh	ALOX12 inh	Rango dissoc inh	TDP1 block	ClpP mod	Rango-impB inh
Cc1ccc(-c2noc(CCC(=O)NCCN3CCN(Cc4ccccc4)CC3)n2)cc1	-3%	0%	11%	8%	28µM*	-2%
O=C(CCc1c[nH]c2ccccc12)Nc1nnc(C2CC2)s1	·	-16%	·	·	·	·
CCOc1cc(/C=C/C(=O)c2ccc(C)cc2)cc(Cl)c1O	·	22µM*	·	·	·	·
OC1CCCN(Cc2ccccc2)C1 (stereo not drawn)	-5%	1%	17%	5%	-3%	0%
COc1ccc(C2Nc3ccccc3C(=O)N2Cc2ccccc2)cc1CSc1ccccn1 (stereo not drawn)	-1%	-19%	-8%	1%	14µM*	-1%
COc1cccc(N2CC(C(=O)Nc3nnc(SCCC4OCCO4)s3)CC2=O)c1 (stereo not drawn)	-1%	-8%	-4%	6%	-1%	0%
Cc1ccc(-n2nc3c(c2NC(=O)C(C)(C)C)CSC3)c(C)c1	-10%	14%	6%	7%	-1%	2%
Cc1ccc(NC(=O)c2cccc(C(F)(F)F)c2)c(Cl)c1	·	19%	·	·	·	·
CC(NC(=O)c1cc(=O)c2ccccc2o1)c1ccncc1 (stereo not drawn)	·	15%	·	·	·	·
O=c1c2ccccc2nc(SCc2nnc(-c3ccccc3)o2)n1-c1ccc(F)cc1F	-6%	0%	0%	5%	25µM*	4%
O=C(C[C@H]1C[C@H](C(=O)N2CCOCC2)[C@@]2(CCC3CCCC3)c3[nH]c4cc(-c5ccco5)ccc4c3CCN2C1=O)NCCN1CCOCC1	-15%	45µM*	-13%	4%[56.1 µM]	3%	-1%
Cc1cc(=O)oc2cc(OCC3CC(c4ccccc4)=NO3)ccc12 (stereo not drawn)	-3%	10%	-13%	5%	28µM*	0%
COC(=O)c1sc(-c2ccccc2)cc1NC(=O)Nc1ccccc1Cl	·	-8%	·	0%	7%	·
CC(=O)c1ccc(NC(=O)/C=C/c2ccc(C)o2)cc1	·	-15%	·	4%	-4%	·
C#CCOc1c(Cl)cc(/C=C2/C(=O)ON=C2C)cc1OCC	0%	45µM*	2%	·	-2%	-5%
CCCc1csc(N)c1C(=O)OCC	·	7.9µM*	·	·	·	·
Oc1ccc(-c2csc(Nc3ccc4c(c3)OCO4)n2)c(O)c1	-2%	32µM*	30%	·	-2%	1%
O=C1c2cc(Cl)ccc2-c2c(O)cc(Cl)cc21	-2%	35µM*	-4%	·	·	1%
CC(=O)N1CCOc2cc(S(=O)(=O)NCc3ccccc3Cl)c(Cl)cc21	·	2%	·	6.3µM*	2%	·
CS(=O)(=O)N1CC(c2nc(Cc3ccccc3)no2)C1	·	50%	·	·	·	·
COCC(=O)N(Cc1cc2cc(OC)ccc2[nH]c1=O)c1ccc(C)cc1	-7%	2%	-3%	6%	25µM*	3%
O=C(CSc1ncc(-c2ccc(F)cc2)o1)Nc1ccc(F)c(Cl)c1	·	-16%	·	·	·	·
CCCCCCCc1ccc(C(=O)NNC(=O)c2ccc(Br)cc2)cc1	·	-1%	·	·	·	·
CC1CCCN(C(=S)SCC(=O)c2cc(Br)cc(Br)c2O)C1 (stereo not drawn)	-1%	6.3µM*	-29%	9%	·	?
Cc1cc2oc(=O)cc(Cn3cc(S(=O)(=O)N4CCCC4)ccc3=O)c2cc1C	·	13%	·	·	·	·
